Sampled rows, rich in hits. Any-hit rate of the full collection: about 4.1%.
AmpC no deterg: qHTS Inhibitors of AmpC Beta-Lactamase (assay without detergent); AmpC nitrocefin hydrolysis, absorbance 480 nm, 0.0001% Triton; Potency, µM (series often up to 57.1 µM), for inactives: at the highest dose activity change, negative = inhibition, actives largely listed as inhibitors; AID 485341, 2010; P00811; hit rate 0.52% among 330,000;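 note: plate controls were no compound for no effect and no enzyme for full effect; nearly all actives have a fitted effect of over 20% in size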
Target sequence (P00811 whole entry, looked up): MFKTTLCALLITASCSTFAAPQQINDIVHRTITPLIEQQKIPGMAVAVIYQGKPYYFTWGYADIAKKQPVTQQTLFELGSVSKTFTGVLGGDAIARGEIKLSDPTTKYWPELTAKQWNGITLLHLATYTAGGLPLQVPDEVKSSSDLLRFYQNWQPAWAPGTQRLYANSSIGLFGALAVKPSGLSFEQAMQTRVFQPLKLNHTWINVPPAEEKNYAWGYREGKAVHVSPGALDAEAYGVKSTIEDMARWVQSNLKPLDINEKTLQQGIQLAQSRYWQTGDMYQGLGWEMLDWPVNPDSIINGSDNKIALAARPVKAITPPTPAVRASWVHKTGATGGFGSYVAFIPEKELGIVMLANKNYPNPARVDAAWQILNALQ
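20 mM phosphate pH 7.0 + 0.01% (detergent screen) or 0.0001% Triton X-100; 5.3 nM AmpC reagent; cpd preinc 15 min RT; nitrocefin (800 uM stock) to start; A480 q20 s × 4 min; Activity was normalised to no-enzyme and no-compound control wells.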
AMA1-RON2 inh: qHTS for Inhibitors of AMA1-RON; Towards Development of Antimalarial Drug Lead: Primary Screen | AlphaScreen AMA1-biotinylated RON2 peptide binding | Plasmodium falciparum AMA1 (3D7) - RON2 peptide interaction | AID 720542, 2013 | Potency, µM (titrated, usually from 58.2 µM), inactives show at the top dose activity change, negative = inhibition, usual class: inhibitors | hit rate 0.2% among 360,000;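 note: 0% = vehicle wells and -100% = peptide control; nearly all actives have a fitted effect of over 45% in size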
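AMA1 (3D7) with his tag at 25 nM final met compounds first, then biotinylated RON2 peptide at 25 nM; detection used donor plus acceptor beads, 10 µg/mL apiece, read by AlphaScreen after 30 min at room temperature.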
Sm TGR inh: qHTS Assay for the Inhibitors of Schistosoma Mansoni Peroxiredoxins. Potency, µM (series often up to 114 µM), for inactives: at the highest dose activity change, negative = inhibition, usual class: inhibitors. Schistosoma mansoni thioredoxin glutathione reductase (TGR), Q962Y6. purified TGR, DTNB reduction, TNB absorbance 405 nm. hit rate 3% among 360,000. AID 485364, 2010; note: nearly all actives have a fitted effect of over 60% in size
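First, TGR (20 nM dispensed) and NADPH were mixed with compound. Second, a 15 min room-temperature incubation followed. Third, further NADPH and then DTNB were added to start the reaction. Finally, TNB absorbance was monitored kinetically.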
FMDV inh: High Throughput Screening for Foot and Mouth Disease Virus Antivirals. Potency, µM (top dose mostly 57.9 µM), for inactives: at the top dose activity change, negative = inhibition, actives largely listed as inhibitors. hit rate 1.2% among 410,000. FMDV antiviral cell-based qHTS. AID 1159524, 2015; calls by dose curve; tested in HEK293T cells; note: read-out not given here; nearly all actives have a fitted effect of over 45% in size
AmpC detergent: qHTS Inhibitors of AmpC Beta-Lactamase (assay with detergent). P00811. AmpC hydrolysis of nitrocefin, absorbance 480 nm, 0.01% Triton. Potency, µM (titrated, usually from 114 µM), for the others: top-dose activity change, negative = inhibition, hits mostly inhibitors. hit rate 0.041% among 370,000. AID 485294, 2010;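 note: 0% = no-compound wells and -100% = no-enzyme wells; nearly all actives have a fitted effect of over 25% in size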
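20 mM phosphate pH 7.0 + 0.01% (detergent screen) or 0.0001% Triton X-100; 5.3 nM AmpC reagent; cpd preinc 15 min RT; nitrocefin (800 uM stock) to start; A480 q20 s × 4 min; Activity was normalised to no-enzyme and no-compound control wells.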
Starred values were filed as active, the others as inactive; u = inconclusive; x = not tested or not shown. Unless noted, calls come from the whole dose curve; as a rule, active = well fitted curve in the direction sought with a large enough effect; inconclusive = small, poorly fitted or top-dose-only effect, or another doubt; inactive = no such curve, though single readings can be large; an effect the other way counts as inactive or inconclusive. Unless noted, % is set by controls: 0 for no effect and ±100 for the full control effect; potency is the fitted concentration of half-maximal effect.

SMILES	AmpC no deterg	AMA1-RON2 inh	Sm TGR inh	FMDV inh	AmpC detergent
CN1CCN([C@H]2CS(=O)(=O)N[C@@H]2COCc2ccccc2)CC1	x	7%	x	-18%	x
CCOC(=O)N1CCN(C(=O)CCS(=O)(=O)c2ccc3c(c2)CC(C)N3C(=O)CC)CC1 (stereo not given)	19%	0%	22µM*	-24%	-2%
CCc1ccc(S(=O)(=O)c2cn(Cc3ccccc3)c3cc(N4CCCC4)c(F)cc3c2=O)cc1	x	x	3%	6%	-7%
O=C1C=CC(=O)N1c1cccc(-c2ccccc2)c1	-11%	-3%	0.71µM*	-4%	10%
COc1cc(NC(=O)Cn2ncc(Cl)c(Cl)c2=O)c(C)cc1[N+](=O)[O-]	-13%	25%	40µM*	13µM*	1%
CCOC(=O)N1CCN(C(=O)CCc2ccccc2)CC1	2%	7%	9%	8%	-12%
CC[n+]1c(/C=C/c2ccc(N(C)C)cc2)ccc2ccccc21	0%	u	u	6.3µM*	u
N#Cc1ccc(/C=C/C(=O)O)cc1	-9%	7%	-7%	-7%	-3%
O=c1[nH]c(=O)n(CCC2=CCCCC2)c(O)c1C=NCCN1CCNCC1	77%	41%	10µM*	-2%	u
COc1ccccc1-c1ccnc(-n2ncc(C(=O)NC(c3cccnc3)C(F)(F)F)c2C)n1 (stereo not given)	x	x	x	-24%	x
Cc1ccc(C(=O)c2coc3cc([N+](=O)[O-])c(O)c([N+](=O)[O-])c23)cc1	-25%	u	50µM*	-13%	-7%
CC(=O)Nc1ccccc1C	-2%	12%	-2%	-19%	1%
O=C(Nc1ccccc1F)c1ccc2c(c1)CCN2S(=O)(=O)c1ccccc1	-59%	0%	5%	37%	u
Cc1nc2ccn(Cc3ccco3)c(=O)c2cc1C(=O)NCc1ccc(F)cc1	x	x	-27%	-9%	18%
Cc1nc2nc(NC(=O)c3ccc(Cl)cc3)[nH]n2c(=O)c1Cc1ccccc1	x	x	2%	-17%	22%
CC(CC(=O)N1CCN(c2cccc(Cl)c2)CC1)S(=O)(=O)c1ccc2c(c1)NC(=O)CO2 (stereo not given)	68%	2%	1%	2.8µM*	-1%
CC(Oc1ccccc1)C(=O)NC1C(=O)N2C1SC(C)(C)C2C(=O)O (stereo not given)	u	0%	x	4%	35µM*
CCCNC(=O)C1(C)CCN(C(=O)c2ccc3c(c2)CCO3)C1 (stereo not given)	x	-1%	x	-16%	x
Cc1ccsc1C(=O)C1CCCN(Cc2cnc(N3CCOCC3)s2)C1 (stereo not given)	67%	-12%	0%	25µM*	7%
O=C(NCCC(=O)N1CCN(c2ccccc2F)CC1)c1ccco1	-3%	-9%	-12%	30%	3%
Cc1ccc(C)c(NC(=O)CSc2nc3c([nH]c4ccccc43)c(=O)n2-c2ccc(F)cc2)c1	x	x	6%	u	3%
COC(=O)c1c(N)n(-c2ccc(OC)c(Cl)c2)c2nc3ccccc3nc12	x	x	-1%	-21%	15%
O=C(CCNc1cccc(Cl)c1)c1ccco1	-17%	10%	11µM*	26%	u
COC(=O)CS(=O)(=O)c1ccc2c(c1)CC(=O)N2	0.14µM*	8%	7%	-12%	2%
COc1ccc(CN2CCCC(n3cc(C(=O)N4CCCCC4)nn3)C2)c(OC)c1 (stereo not given)	x	x	x	-9%	x
SMILES	AmpC no deterg	AMA1-RON2 inh	Sm TGR inh	FMDV inh	AmpC detergent
CC(C)C(NS(C)(=O)=O)c1nnc2n1CCN(Cc1cccc3ncccc13)CC2 (stereo not given)	x	x	x	-8%	x
O=C1CCCc2c1cc(C(=O)Nc1ccc(Br)cn1)c(=O)n2-c1ccccc1	-24%	-7%	18µM*	6%	-3%
Cn1nnnc1Sc1ncnc2scc(-c3ccccc3C(F)(F)F)c12	-9%	x	4µM*	u	0%
Cn1c(=O)oc2cc(S(=O)(=O)N3CCCC(C(=O)N4CCN(c5cccc(Cl)c5)CC4)C3)ccc21 (stereo not given)	x	x	2%	25µM*	-2%
Cc1cccc(N2CCC(N3CCN(C4CCCCC4)C(CCO)C3)CC2)c1C (stereo not given)	-42%	-3%	5µM*	u	-1%
CCN1C(=O)CC(N2CCOCC2)C1=O (stereo not given)	-5%	-3%	-10%	2%	4%
CCCCn1c(C)c(C(=O)OCC)c2c(CN3CCOCC3)c(O)ccc21	69%	-13%	40µM*	-16%	u
Cc1cccnc1-c1cccc2c1OC(CNC(=O)/C=C/c1cccs1)C2 (stereo not given)	x	x	x	-16%	x
Cn1c(SCC(=O)NCc2ccco2)nnc1C1CC1	-29%	-5%	x	13%	x
O=C(Nc1ccc(Cl)cc1)N1CCN(c2ccc3nnc(-c4ccc(F)cc4)n3n2)CC1	148%	12%	2%	-28%	-10%
CCSc1nc2sc3c(c2c2[n+]1CC(CBr)O2)CCCC3 (stereo not given)	63%	1%	45µM*	-27%	2%
COc1ccc(-c2csc(C(C)(O)c3cccnc3)n2)cn1 (stereo not given)	x	10%	x	-15%	x
CN(C)c1ccc(Nc2nc(N)c3ccccc3n2)cc1	-22%	u	u	7.1µM*	-11%
CCOc1ccc(C(=O)Nc2ccc3oc(-c4ccc5ccccc5c4)nc3c2)cc1	x	x	11%	14%	11%
O=C(OCc1cc(Cl)ccc1OC(F)F)c1cncc(Br)c1	-23%	66%	7%	-23%	-8%
CC(=O)Nc1c(C)nn(-c2ccccc2)c1N1CCC(C(=O)Nc2ccc(Cl)cc2C)CC1	x	x	-4%	4%	-5%
COC(=O)c1ccc(NC(=O)c2nn(C)c3c2COc2ccccc2-3)cc1	x	x	u	u	-1%
O=c1c2ccccc2nc(COc2ccccc2)n1/N=C/c1ccco1	-34%	-8%	40µM*	-20%	-1%
COc1ccc(NC(=O)CSc2nc(-c3cc(OC)c(OC)c(OC)c3)[nH]c2-c2ccc(F)cc2)cc1	x	x	0%	-2%	1%
CCOC(=O)CNC(=O)CN1C(=O)CC(c2ccco2)Sc2ccccc21 (stereo not given)	-19%	5%	-36%	21%	-17%
CCc1ccc(C2CC(c3ccc(F)cc3)Nc3nc(N)nn32)cc1 (stereo not given)	4.5µM*	0%	4%	0%	10%
COc1cc(C(C2C(=O)CC(C)(C)CC2=O)C2C(=O)CC(C)(C)CC2=O)cc(OC)c1OC	-12%	5%	25µM*	-1%	1%
